# The supplement of paper PMC12282887
# ± gives the standard deviation of the averaged measurements.
# Experiments:
# Assay in all cases: promoter activity interaction Z-score (Lux/OD deviation from empty-vector control); higher = stronger promoter induction by the compound
# [1] = tested on: E. coli BW25113 acrABp lux reporter
# Outline: (§1)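 At 37°C, E. coli BW25113 reporter cultures in 40 µl LB Lennox in 384-well plates were read for OD600 and luminescence every 30 min for 12 h. Windows were 0–8 h for wild type and 1–9 h for deletion strains, and wells under 10% of the median growth value were removed. The score is the Z-transformed residual of growth-normalised luminescence against a control fit.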
# [2] = tested on: E. coli BW25113 micFp lux reporter
# Outline: as §1
# [3] = tested on: E. coli BW25113 ompFp lux reporter
# Outline: as §1
# [4] = 32.1 µg/ml, genetic background: wild type
# [5] = 32.1 µg/ml, genetic background: ΔmarA
# [6] = 32.1 µg/ml, genetic background: Δrob
# [7] = 32.1 µg/ml, genetic background: ΔsoxS
# [8] = 64.2 µg/ml, genetic background: wild type
# [9] = 64.2 µg/ml, genetic background: ΔmarA
# [10] = 64.2 µg/ml, genetic background: Δrob
# [11] = 64.2 µg/ml, genetic background: ΔsoxS
# [12] = 128.4 µg/ml, genetic background: wild type
# [13] = 128.4 µg/ml, genetic background: ΔmarA
# [14] = 128.4 µg/ml, genetic background: Δrob
# [15] = 128.4 µg/ml, genetic background: ΔsoxS
# [16] = 256.8 µg/ml, genetic background: wild type
# [17] = 256.8 µg/ml, genetic background: ΔmarA
# [18] = 256.8 µg/ml, genetic background: Δrob
# [19] = 256.8 µg/ml, genetic background: ΔsoxS
smiles,measurement,setting,value
CN(C)C(=O)C(CCN1CCC(O)(c2ccc(Cl)cc2)CC1)(c1ccccc1)c1ccccc1 [Loperamide],promoter activity interaction Z-score,[1]; [4],0.0421 ± 0.17
same,promoter activity interaction Z-score,[1]; [5],0.36 ± 0.083
same,promoter activity interaction Z-score,[1]; [6],-0.0142 ± 0.12
same,promoter activity interaction Z-score,[1]; [7],0.372 ± 0.34
same,promoter activity interaction Z-score,[1]; [8],-0.16 ± 0.23
same,promoter activity interaction Z-score,[1]; [9],0.126 ± 1.6
same,promoter activity interaction Z-score,[1]; [10],-0.00894 ± 0.11
same,promoter activity interaction Z-score,[1]; [11],0.114 ± 0.11
same,promoter activity interaction Z-score,[1]; [12],-0.237 ± 0.23
same,promoter activity interaction Z-score,[1]; [13],0.287 ± 0.52
same,promoter activity interaction Z-score,[1]; [14],-0.146 ± 0.17
same,promoter activity interaction Z-score,[1]; [15],0.111 ± 0.11
same,promoter activity interaction Z-score,[1]; [16],0.213 ± 0.0047
same,promoter activity interaction Z-score,[1]; [17],-1.07 ± 0.54
same,promoter activity interaction Z-score,[1]; [18],0.0923 ± 0.42
same,promoter activity interaction Z-score,[1]; [19],-0.358 ± 0.52
same,promoter activity interaction Z-score,[2]; [4],0.145 ± 0.076
same,promoter activity interaction Z-score,[2]; [5],0.0394 ± 0.035
same,promoter activity interaction Z-score,[2]; [6],0.0787 ± 0.17
same,promoter activity interaction Z-score,[2]; [7],-0.0846 ± 0.15
same,promoter activity interaction Z-score,[2]; [8],0.186 ± 0.1
same,promoter activity interaction Z-score,[2]; [9],0.0703 ± 0.0014
same,promoter activity interaction Z-score,[2]; [10],0.0931 ± 0.092
same,promoter activity interaction Z-score,[2]; [11],-0.0463 ± 0.045
same,promoter activity interaction Z-score,[2]; [12],0.0787 ± 0.19
same,promoter activity interaction Z-score,[2]; [13],0.0574 ± 0.025
same,promoter activity interaction Z-score,[2]; [14],0.0936 ± 0.24
same,promoter activity interaction Z-score,[2]; [15],-0.14 ± 0.12
same,promoter activity interaction Z-score,[2]; [16],-0.186 ± 0.52
same,promoter activity interaction Z-score,[2]; [17],-0.0712 ± 0.25
same,promoter activity interaction Z-score,[2]; [18],-0.12 ± 0.022
same,promoter activity interaction Z-score,[2]; [19],-0.469 ± 0.21
same,promoter activity interaction Z-score,[3]; [4],-0.00512 ± 0.32
same,promoter activity interaction Z-score,[3]; [5],0.262 ± 0.052
same,promoter activity interaction Z-score,[3]; [6],0.0272 ± 0.031
same,promoter activity interaction Z-score,[3]; [7],-0.21 ± 0.06
same,promoter activity interaction Z-score,[3]; [8],0.0346 ± 0.0034
same,promoter activity interaction Z-score,[3]; [9],-0.0766 ± 0.0049
same,promoter activity interaction Z-score,[3]; [10],-0.471 ± 0.21
same,promoter activity interaction Z-score,[3]; [11],-0.28 ± 0.26
same,promoter activity interaction Z-score,[3]; [12],-0.593 ± 0.28
same,promoter activity interaction Z-score,[3]; [13],-0.537 ± 0.65
same,promoter activity interaction Z-score,[3]; [14],-1.29 ± 0.17
same,promoter activity interaction Z-score,[3]; [15],-1.21 ± 0.3
same,promoter activity interaction Z-score,[3]; [16],0.202 ± 0.2
same,promoter activity interaction Z-score,[3]; [17],0.819 ± 0.3
same,promoter activity interaction Z-score,[3]; [18],-0.591 ± 0.47
same,promoter activity interaction Z-score,[3]; [19],0.54 ± 0.76
